Laboratory results taken from PubChem BioAssay (Tox21).
Results filed as inconclusive are left out. A number with no mark means an inactive call. Active and inactive are the calls of the source. The call rests on the fitted dose curve. Positions of bridges follow the written chain, without caps; N, C: chain ends. Non-standard residues stand in square brackets, D forms with d. Residues, ends and D or L forms follow the SMILES beside them. ξ: configuration not given here. *: point of attachment. d(aThr) = C[C@@H](O)[C@@H](N)C(=O)O; ξThr(3R) = C[C@@H](O)C(N)C(=O)O; X3 = CC[C@@H](C)CCCCC(=O)*; dDab = NCC[C@@H](N)C(=O)O

experiment: qHTS assay for small molecule agonists of the p53 signaling pathway - cell viability (AID 651633); settings: p53RE-bla HCT-116 viability, ATP luminescence, 16 h; series mostly up to 83.3 µM; activity change, negative = cytotoxicity: at the top concentration; further: nearly all actives have a fitted effect of over 30% in size;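 on activity change, negative = cytotoxicity: p53RE-bla HCT reporter cells with a stable beta-lactamase p53 reporter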
In short: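 Viability counter-read: CellTiter-Glo luminescence (30 min, room temperature) in the same p53RE-bla plates. These plates had been exposed to compounds for 16 h at 37 C.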
On the % scale 0 is the no-effect control and ±100 the full control effect; potency means the concentration at half of the fitted maximal effect.

Compound | activity change, negative = cytotoxicity [%] | Potency
COC(=O)C1=C(C)NC(C)=C(C(=O)O[C@H]2CCN(Cc3ccccc3)C2)[C@H]1c1cccc([N+](=O)[O-])c1 | -15.7 | 
CCCCCCCCCCCCCCCCOCCOCCOCCOCCOCCOCCOCCOCCOCCOCCOCCOCCOCCOCCOCCOCCOCCOCCOCCOCCO |  | 6.68 µM (active)
O=C(Nc1ccc(/C=C/c2ccc(NC(=O)c3cc(S(=O)(=O)O)c4cccnc4c3O)cc2S(=O)(=O)O)c(S(=O)(=O)O)c1)c1cc(S(=O)(=O)O)c2cccnc2c1O | 13.8 | 
C[C@]12C=CC(=O)N[C@@H]1CC[C@@H]1[C@@H]2CC[C@]2(C)[C@@H](C(=O)Nc3cc(C(F)(F)F)ccc3C(F)(F)F)CC[C@@H]12 | -29.2 | 
O=C(O)CN(CC(=O)O)CC1=CC2C(=CC1=O)Oc1cc(O)c(CN(CC(=O)O)CC(=O)O)cc1C21OC(=O)c2ccccc21 (centres undefined) | 21.7 | 
NC(=O)C[C@@H](N)C(=O)O | 18.1 | 
CC(C)NCC(O)COc1ccccc1-n1cccc1 (centres undefined) | 25.3 | 
O=C(OC[C@H]1O[C@](O)(COC(=O)c2cccnc2)[C@@H](OC(=O)c2cccnc2)[C@@H]1OC(=O)c1cccnc1)c1cccnc1 | 16.8 | 
Cc1cc(O)c2c(c1)O[C@@]1(C)CC[C@H]3C(C)(C)CCCC34CO[C@@H]2[C@H]41 (some centres undefined) |  | 26.6 µM (active)
OCC(S)CS (centres undefined) |  | 26.6 µM (active)
CCCCCc1ccc(C)cc1O | -26.4 | 
CN=C1C=CC(=C(c2ccc(N(C)C)cc2)c2ccc(N(C)C)cc2)C=C1 |  | 18.8 µM (active)
CCCC1([C@H](O)C/C=C/[C@H]2[C@H](O)CC(=O)[C@@H]2CCCCCCC(=O)OC)CCC1 |  | 29.8 µM (active)

experiment: qHTS assay for small molecules that induce genotoxicity in human embryonic kidney cells expressing luciferase-tagged ATAD5 - cell viability (AID 651634); settings: HEK293T ATAD5-luc cells viability, CellTiter-Fluor, 15.5 h; series mostly up to 83.3 µM; activity, negative = cytotoxicity: at the top concentration; further: nearly all actives have a fitted effect of over 25% in size
In short: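 Quantitative high-throughput format. HEK293T cells expressing ATAD5 fused to luciferase were plated at 2,000 cells/well and treated 15.5 hr with compound versus DMSO. Viability was determined by fluorescent live-cell protease substrate, 30 min at 37C.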

Compound | Potency | activity, negative = cytotoxicity
CSc1nc2cc(Oc3cccc(Cl)c3Cl)c(Cl)cc2[nH]1 | 29.8 µM (active) | 
Cc1ccc(S(=O)(=O)NC(=O)N[C@@H](C)Cc2ccccc2)cc1 |  | 21.7%
CC[C@@H](C)CCCCC(=O)N[C@H](CCN)C(=O)N[C@@H](C(=O)N[C@H](CCN)C(=O)N[C@@H]1CCNC(=O)C([C@@H](C)O)NC(=O)[C@@H](CCN)NC(=O)[C@@H](CCN)NC(=O)[C@@H](CC(C)C)NC(=O)[C@@H](Cc2ccccc2)NC(=O)[C@@H](CCN)NC1=O)[C@@H](C)O (stereo partly drawn) (X3-[dDab][d(aThr)][dDab][dDab][dDab][dF][dL][dDab][dDab][ξThr(3R)]; lactam 4-C) |  | 9.77%
CCC(=O)O[C@@H]1CC(=O)O[C@H](C)C/C=C/C=C/[C@H](O)[C@H](C)C[C@H](CC=O)[C@H](O[C@@H]2O[C@H](C)[C@@H](O[C@H]3C[C@@](C)(O)[C@@H](OC(=O)CC)[C@H](C)O3)[C@H](N(C)C)[C@H]2O)[C@H]1OC |  | 4.69% [at 39.1 µM]
NC(N)=NCC1COc2ccccc2O1 (centres undefined) |  | 4.48%
CC[C@]1(O)CC2CN(CCc3c([nH]c4ccccc34)[C@@](C(=O)OC)(c3cc4c(cc3OC)N(C)[C@H]3[C@@](O)(C(N)=O)[C@H](O)[C@]5(CC)C=CCN6CC[C@]43[C@@H]65)C2)C1 (some centres undefined) | 0.531 µM (active) | 
CN=C(NC)NCc1ccccc1 |  | -3.74%
CN(CCO)CC(O)Cn1cnc2c1c(=O)n(C)c(=O)n2C (centres undefined) (tested in a mixture with another compound) |  | 20.8%
COc1ccccc1N1CCN(CCCC(=O)c2ccc(F)cc2)CC1 |  | 13.1%
CN[C@@H]1[C@@H](O)[C@@H](O[C@@H]2[C@@H](O)[C@H](OC3OC(CN)=CCC3N)[C@@H](N)C[C@H]2N)OC[C@]1(C)O (some centres undefined) |  | 22.9% [at 39.1 µM]
c1ccc2cc(C3=NCCN3)ccc2c1 |  | 20.6%
CCC(=O)OCC(=O)[C@@]1(OC(=O)CC)[C@@H](C)C[C@H]2[C@@H]3CCC4=CC(=O)C=C[C@]4(C)[C@@]3(F)[C@@H](O)C[C@@]21C |  | -12.5%
C#C[C@]1(O)CC[C@H]2[C@@H]3CCC4=C(CCC(=O)C4)[C@H]3CC[C@@]21C |  | 21.8% [at 39.1 µM]
NCCC(=O)[N-][C@@H](Cc1cnc[nH]1)C(=O)O.[Zn] |  | -14.4%
O=C(O)c1cc(N=Nc2ccc(O)c(C(=O)O)c2)ccc1O |  | -8.35%
O=C(O)c1c(Cl)c(Cl)c(Cl)c(Cl)c1-c1c2cc(I)c(=O)c(I)c-2oc2c(I)c(O)c(I)cc12 | 26.6 µM (active) | 
CCC[C@@H]1C[C@@H](C(=O)N[C@@H]([C@H]2O[C@H](SC)[C@H](O)[C@@H](O)[C@H]2O)[C@H](C)Cl)N(C)C1 |  | 9.45%
CC(C)N=c1cc2n(-c3ccc(Cl)cc3)c3ccccc3nc-2cc1Nc1ccc(Cl)cc1 |  | 3.95% [at 39.1 µM]
C[C@@H]1CCC2[C@@H](C)[C@@H](O)O[C@@H]3O[C@@]4(C)CC[C@@H]1[C@@]23OO4 (some centres undefined) | 13.3 µM (active) | 
CC(=O)N[C@@H](C=O)[C@@H](O)[C@H](O)[C@H](O)CO |  | 16.1%
CCOC(=O)C1=C(COCCN)NC(C)=C(C(=O)OC)C1c1ccccc1Cl (centres undefined) | inactive | 
CCOC(=O)[C@@H](N)CS |  | -15.8%
CC[C@@H]1/C=C(\C)C[C@H](C)C[C@H](OC)[C@H]2O[C@@](O)(C(=O)C(=O)N3CCCC[C@H]3C(=O)O[C@H](/C(C)=C/[C@@H]3CC[C@@H](Cl)[C@H](OC)C3)[C@H](C)[C@@H](O)CC1=O)[C@H](C)C[C@@H]2OC |  | 18.9%
CCCCCCCCCCCCCCCC(=O)O[C@@H]1CC(C)=C(/C=C/C(C)=C/C=C/C(C)=C/C=C/C=C(C)/C=C/C=C(C)/C=C/C2=C(C)C[C@@H](OC(=O)CCCCCCCCCCCCCCC)CC2(C)C)C(C)(C)C1 |  | -11.4%
CCCCCCC(=O)O[C@H]1CC[C@H]2[C@@H]3CCc4cc(O)ccc4[C@H]3CC[C@]12C |  | 16.2%
C=C1C(=C/C=C2\CCC[C@]3(C)[C@@H]([C@H](C)/C=C/[C@H](C)C(C)C)CC[C@@H]23)C[C@@H](O)C[C@@H]1O |  | 13.6%
